Screens deposited in PubChem BioAssay by National Center for Advancing Translational Sciences (NCATS).
VACV Venus inh – vaccinia inhibition (Venus reporter). Vaccinia virus Venus reporter expression, fluorescence. Potency, µM (highest dose often 36.5 µM), hits mostly inhibitors. 0.46% of 330,000 active. AID 720580; calls by dose curve; tested in A549 cells; note: nearly all actives have a fitted effect of over 30% in size
RE007 growth inh – less growth of the S. pombe RE007 Vpr strain; S. pombe RE007 Vpr strain, BacTiter-Glo ATP luminescence, 24 h; Potency, µM (top dose mostly 92.2 µM), most hits filed as inhibitors; 0.21% of 360,000 active; AID 651644; active = well fitted falling curve with a large enough effect; inconclusive = small, poorly fitted or top-dose-only effect; inactive = no such curve, though single readings can be large or run the other way; note: nearly all actives have a fitted effect of over 50% in size
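Fission yeast RE007 carrying one integrated HIV-1 vpr copy, seeded at OD 0.01 in PMG+AL medium with 23 nL pinned compound. Grown 24 h at 30 degrees; viability read by BacTiter-Glo luminescence after 5 min.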
LmPK inhibitor – inhibitors of Leishmania mexicana pyruvate kinase. Q27686. purified LmPK, Kinase-Glo ATP luminescence, 1 h. Potency, µM (series often up to 57.5 µM), actives largely listed as inhibitors. 0.37% of 290,000 active. AID 1721
Target sequence (Q27686 whole entry, looked up): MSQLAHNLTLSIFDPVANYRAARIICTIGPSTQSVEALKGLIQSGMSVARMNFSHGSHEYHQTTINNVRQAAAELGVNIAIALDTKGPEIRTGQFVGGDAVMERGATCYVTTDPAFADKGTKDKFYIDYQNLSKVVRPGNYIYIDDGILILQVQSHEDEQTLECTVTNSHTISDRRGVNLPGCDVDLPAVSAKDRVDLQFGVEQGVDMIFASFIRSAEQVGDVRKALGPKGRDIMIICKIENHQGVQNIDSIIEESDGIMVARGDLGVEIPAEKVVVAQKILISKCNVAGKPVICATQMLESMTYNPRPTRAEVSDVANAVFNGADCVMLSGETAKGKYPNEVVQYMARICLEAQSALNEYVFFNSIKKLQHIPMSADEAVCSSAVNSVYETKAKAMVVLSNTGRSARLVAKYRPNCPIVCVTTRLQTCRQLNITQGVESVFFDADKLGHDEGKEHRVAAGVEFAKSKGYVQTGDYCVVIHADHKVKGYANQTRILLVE
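Purified LmPK (0.1 nM) converted ADP (0.1 mM) to ATP with PEP (0.5 mM) in imidazole buffer pH 7.2 with KCl and MgCl2, 1 h at room temperature. ATP was read by Kinase-Glo luminescence; data normalized to uninhibited and no-enzyme controls.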
Tb PYK inh – inhibitors of Trypanosoma brucei pyruvate kinase; Q57TT1; TbPYK enzyme, Kinase-Glo Plus ATP luminescence, 45 min; Potency, µM (highest dose often 76.8 µM), hits mostly inhibitors; 0.12% of 410,000 active; AID 624173; note: nearly all actives have a fitted effect of over 50% in size
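Assay buffer: 50 mM TEA pH 7.2, 100 mM KCl, 10 mM MgCl2, 0.05% BSA, 0.01% Tween-20. Pyruvate kinase from T. brucei plus substrate met compound, then ADP (130 uM final). Luminescence was read post 45 min RT.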
AMA1-RON2 inh – disrupts binding of P. falciparum AMA1 to RON2 | Potency, µM (titrated, usually from 58.2 µM), usual class: inhibitors | AlphaScreen AMA1-biotinylated RON2 peptide binding | AID 720542 | 0.2% of 360,000 active; note: nearly all actives have a fitted effect of over 45% in size
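AMA1 (3D7) with his tag at 25 nM final met compounds first, then biotinylated RON2 peptide at 25 nM; detection used donor plus acceptor beads, 10 µg/mL apiece, read by AlphaScreen after 30 min at room temperature.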
VACV mCherry inh – vaccinia inhibition (mCherry reporter). Vaccinia virus mCherry reporter infection, fluorescence. Potency, µM (top dose mostly 36.5 µM), hits mostly inhibitors. 0.63% of 310,000 active; calls by dose curve; tested in A549 cells; note: nearly all actives have a fitted effect of over 35% in size
Hits are given with their value; i = inactive; ? = inconclusive; nt = no result shown; ! = not active in a repeat; [ ] = another dose, or the depositor's remark. In the library only some 1.3% were active in any assay of this set; here they are far more common. Unless noted, calls come from the whole dose curve; as a rule, active = well fitted curve in the direction sought with a large enough effect; inconclusive = small, poorly fitted or top-dose-only effect, or another doubt; inactive = no such curve, though single readings can be large; an effect the other way counts as inactive or inconclusive.

SMILES	VACV Venus inh	RE007 growth inh	LmPK inhibitor	Tb PYK inh	AMA1-RON2 inh	VACV mCherry inh
NS(=O)(=O)c1ccc(N2N=C(c3ccc(Br)cc3)CC2c2ccc(F)cc2)cc1 (centres undefined)	11µM	i	i	i	i	16µM
CCN1C(=O)CC(N2CCC(Nc3ccc(OC)cc3)CC2)C1=O (centres undefined)	i	i	i	i	i	nt
C=CC1CN2CCC1C[C@H]2C(O)c1ccnc2ccc(OC)cc12 (some centres undefined)	i	nt	nt	nt	nt	i
c1ccc(-c2cnnc(-c3ccccn3)n2)cc1	i	i	nt	i	10µM	i
COc1ccc(O)c(/C=N/NC(=O)CN2CCS(=O)(=O)CC2)c1	i	i	i	i	i	3.2µM
COc1ccc(CN2C(=O)C(C)Nc3ncnc(N4CCN(c5ccccc5)CC4)c32)cc1 (centres undefined)	?	i	nt	i	i	?
COc1ccc(OC)c(N=Cc2c(O)c3ccccc3oc2=O)c1	nt	i	i	i	i	nt
CCCCCCCCCCCCCCCC[n+]1ccccc1	14µM!	16µM!	nt	i	i	13µM!
Cc1occc1C(=O)N/N=C/c1ccc(N(C)C)cc1	i[7.34 µM]	?	10µM	?	i	i[7.34 µM]
O=C(c1cccc(Cn2cccn2)c1)N1CCC(n2c(C3CCCO3)nc3cc(C(F)(F)F)ccc32)CC1 (centres undefined)	i	nt	nt	nt	nt	i
CCC(C)(C)c1ccc(OCCCC[n+]2ccc(C)cc2)c(C(C)(C)CC)c1	nt	?	i	i	i	nt
CN1CCS/C1=C/C=C1\SC(=S)N(CC(=O)O)C1=O	i	i	i	i	i	i
CC(=O)NC1C(=O)N(CCN2CCOCC2)c2ccc(Cl)cc21 (centres undefined)	i	i	i	?	?	i
Clc1cccc(Cc2c(-c3ccco3)nc3ccc(Cl)cn23)c1	i	?	nt	20µM	i	i
Cc1c(Cl)cccc1NC(=S)NNS(=O)(=O)c1ccc([N+](=O)[O-])cc1	?	i	i	i	i	10µM
O=C(NCCc1nnc2n1CCN(Cc1ccc(F)cc1)CC2)c1ccco1	i	nt	nt	nt	nt	i
CCOc1ccc2c(c1)-c1c(ssc1=S)C(C)(C)N2C(=O)CSC1=NCCS1	i	i	i	i	10µM	i
CC1CN(CCS(=O)(=O)c2cc(Cl)ccc2Cl)CC(C)O1 (centres undefined)	?	i	i	i	i	11µM
OCC1(O)OC[C@@H](O)[C@H](O)[C@@H]1O (some centres undefined)	nt	nt	nt	i	nt	nt
COC(=O)CC1(c2cccc3ccccc23)C(=O)c2ccccc2C1=O	2.8µM	i	i	i	i	nt
CCCCCCC[n+]1ccc(-c2cc[n+](CCCCCCC)cc2)cc1	?	6.3µM	i	i	i	?
Cc1nc2cc(NC(=O)[C@@H]3C[C@@H](Sc4ccccn4)CN3Cc3ccccc3)ccc2s1	i	nt	nt	nt	nt	i
CC(=O)Nc1ccc(N/C=C/C(=O)c2ccco2)cc1	?	i	?	i	i	nt
COc1ccc(S(=O)(=O)Nc2cc(Sc3ncn[nH]3)c(O)c3ccccc23)cc1	nt	32µM	3.2µM	nt	nt	nt
CC[n+]1c(/C=C/C=C/c2ccc(N(C)C)cc2)sc2ccccc21	?	6.3µM	16µM	?	18µM	?
SMILES	VACV Venus inh	RE007 growth inh	LmPK inhibitor	Tb PYK inh	AMA1-RON2 inh	VACV mCherry inh
CN(C)c1ccc(N=Nc2ccccc2Br)cc1	nt	i	i	i	11µM	nt
O=C(O)CCCCCn1c(SCC(=O)c2ccc(O)c(O)c2)nc2ccsc2c1=O	i	i	i	i	i	i
O=C(O)CCC/C=C\C[C@@H]1C(/C=C/[C@@H](O)COc2cccc(C(F)(F)F)c2)[C@@H](O)C[C@@H]1O (some centres undefined)	i[3.33 µM]	nt	nt	nt	nt	i[3.33 µM]
C[C@@H]1O[C@@H](O[C@H]2C[C@@H](O)[C@]3(CO)[C@H]4[C@H](O)C[C@]5(C)[C@@H](C6COC(=O)C6)CC[C@]5(O)[C@@H]4CC[C@]3(O)C2)[C@H](O)[C@H](O)[C@H]1O (some centres undefined)	1.12µM	i[18.4 µM]	i	i	i	1.12µM
CN(C)c1ccc(N/C=C/C(=O)c2ccc(F)cc2)cc1	nt	i	14.1µM	?	i	nt
Cc1ccc2c(c1)-c1c(ssc1=S)C(C)(C)N2C(=O)CSC1=NCCS1	nt	i	i	i	?	nt
O=c1[nH]cnc2c1sc1nc3c(c(-c4ccc(Cl)cc4)c12)CCC3	2.8µM	i	i	i	i	nt
O=C1CC(Sc2nnc(-c3ccccc3)o2)C(=O)N1c1ccccc1 (centres undefined)	nt	15.8µM	i	i	i	nt
O=C(NC1CCCC1)c1ccc(Cl)s1	i	i	i	i	i	i
O=C(O)c1ccc(N/N=C/c2c[nH]c3ccccc23)cc1	nt	i	i	i	i	nt
CCS(=O)(=O)NCc1c(C)ncc2c1CCN(C(=O)c1ccc(F)cc1)C2	i	nt	nt	nt	nt	i
Clc1ccc(-c2cnnc(-c3ccccn3)n2)cc1	?	?	nt	i	10µM	?
O=C(O)C1Nc2ccc(Br)cc2C2C=CCC12 (centres undefined)	nt	i	i	i	10µM	nt
COc1ccc(N2C(=O)/C(=C/c3cccs3)C(=O)NC2=S)cc1	i[7.34 µM]	i	i	?	i	i[7.34 µM]
Cc1ccccc1C(=O)N1CC/C(=N/OS(=O)(=O)O)c2ccc(Cl)cc21	nt	nt	nt	i	nt	nt
COCC(=O)Nc1cc(C(=O)N2CCc3ccccc3C2)c2c(c1)nc(-c1ccncc1)n2C	i	nt	nt	nt	nt	i
CNC(=O)CSc1nc2cc(S(=O)(=O)Nc3ccccc3OC)ccc2o1	?	i	i	i	i	12.6µM
COC(=O)c1c(NC(=O)c2ccccc2)sc2c1CC(C)(C)NC2(C)C	i	i	i	i	i	i
CCN(CC)CCNC(=O)c1cnn(-c2ncc3c(n2)-c2ccc(OC)cc2CC3)c1C	i	nt	nt	nt	nt	i
COC(=O)CC1(c2ccccc2)C(=O)c2ccccc2C1=O	nt	i	i	i	i	nt
C=C1C(=O)OC2C1CCC(C)=C1C(=O)C3OC3(C)C12 (centres undefined)	?	?	nt	i	i	11µM
CCn1cc(C(=O)O)c(=O)c2cnc(N3CCN(C(=S)NC(=O)c4ccc(Cl)cc4)CC3)nc21	i	i	14µM	i	i	i
Cc1ccc(N=Cc2ccc(N(C)C)cc2)cc1	3.5µM	i	i	i	i	nt
CN(C)c1ccc(NC(=O)c2cccc(C(=O)Nc3ccc(N(C)C)cc3)n2)cc1	i	i	i	i	10µM	i
CCCCCCSc1nnc(-c2cnn(-c3ccccc3)c2-n2cccc2)n1C	10µM	i	i	?	?	10µM
O=C(NCc1nnc2n1CCN(C(=O)c1cccc(Cl)c1)CC2)C1CC1	i	nt	nt	nt	nt	i
